# High-throughput results (PubChem BioAssay)
# In the library only some 1.4% were active in any assay of this set; here they are far more common.
# SARS 3CLpro inh-1: SARS-CoV 3CLpro protease inhibition; AID 1706; recombinant SARS-CoV 3CLpro, quenched FRET peptide cleavage; inhibition, % at 6 µM; hit rate 0.14% among 290,000; P0C6X7; in the data active = inhibition above about 12%
# Sa ugtP lethal: kills S. aureus RN4220 lacking UgtP; hit rate 0.54% among 330,000; growth inhibition, % (no concentration beside the values); AID 1259309; S. aureus RN4220 ugtP deletion, OD600 growth, 16 h; in the data active = growth inhibition above about 68%
# Sa RN4220 lethal: kills Staphylococcus aureus RN4220; S. aureus RN4220 growth, OD600, 16 h; inhibition, % (test concentration not listed); hit rate 0.33% among 330,000; AID 1259311; in the data active = inhibition above about 85%
# DUSP3 inh: DUSP3 (human) phosphatase inhibition; hit rate 0.52% among 290,000; inhibition, % at 13.3 µM; recombinant VHR phosphatase, pNPP absorbance; in the data active = inhibition above about 50%
# Target sequence (P51452 whole entry, looked up): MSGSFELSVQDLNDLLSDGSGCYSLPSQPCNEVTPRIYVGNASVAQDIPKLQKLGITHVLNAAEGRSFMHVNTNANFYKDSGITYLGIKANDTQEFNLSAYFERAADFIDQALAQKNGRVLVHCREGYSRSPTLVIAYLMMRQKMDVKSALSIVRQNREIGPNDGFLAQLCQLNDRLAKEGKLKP
# PrPC surface inh: inhibitors of human cell surface prion protein PrPC | TR-FRET read-out | inhibition, % at 13.8 µM | hit rate 0.43% among 370,000 | AID 720596; in the data active = inhibition above about 24%
# BJeLR lethal: kills HRASV12-expressing BJeLR cells. inhibition, % (test concentration not listed). BJeLR (HRASV12) viability, CellTiter-Glo ATP luminescence, 48 h. AID 1554. hit rate 0.17% among 300,000; in the data active = inhibition above about 50%
# SARS 3CLpro inh-2: confirmation of SARS coronavirus 3C-like protease inhibitors. shares compounds with SARS 3CLpro inh-1. QFRET protease activity assay, 3CLpro. inhibition, % at 6 µM. hit rate 36% among 380. AID 1879; in the data active = inhibition above about 13%
# Numbers stand for hits; . = inactive; / = no result given.
SMILES,SARS 3CLpro inh-1,Sa ugtP lethal,Sa RN4220 lethal,DUSP3 inh,PrPC surface inh,BJeLR lethal,SARS 3CLpro inh-2
COc1ccc(C=C(C#N)C(=O)Nc2cccc([N+](=O)[O-])c2)cc1C(=O)O,/,.,.,/,/,/,/
Cc1nc2cc(C(F)(F)F)ccc2n1CCNc1nc(-c2ccc(F)cc2)cs1,.,.,.,.,.,.,/
CC(C)(C)c1ccc(NC(=O)CSc2n[nH]c(=O)n2-c2cccnc2)cc1,12.2,.,.,.,.,.,.
Cc1nc(-c2ccc(S(=O)(=O)N3CCN(c4ccccc4)CC3)cc2)co1,12.4,.,.,.,.,.,.
CC(C)(C)OC(=O)C(Cc1ccccc1)NC(=O)c1nc[nH]c1C(=O)NC1CCNCC1 (centres undefined),/,.,.,/,/,/,/
CC(=O)Nc1c(Br)cc2c(c1Br)C(=O)c1ccccc1-2,/,/,/,/,.,/,/
COc1cccc(CNC(=O)CN(c2ccc(C(C)C)cc2)S(=O)(=O)c2c(C)noc2C)c1,15,.,.,.,.,.,.
Cc1ccccc1NC1=C/C(=N\S(=O)(=O)c2ccc(C(=O)O)cc2)c2ccccc2C1=O,15.8,.,.,.,.,.,.
Cc1ccc(NC(CNS(=O)(=O)c2ccc(Cl)cc2)c2ccccc2)cc1 (centres undefined),13,.,.,.,.,.,.
CCn1cc(C(=O)NC(=S)Nc2ccccc2[N+](=O)[O-])cn1,13,.,.,.,.,.,.
CCc1nc(N2CCN(C(=O)CCl)CC2)c2c3c(sc2n1)CC(C)CC3 (centres undefined),37.7,/,/,.,.,.,63.2
COC(=O)C(NCc1cccc(CNC(C(=O)OC)C(C)C)c1)C(C)C (centres undefined),/,.,.,/,/,/,/
O=C(O)CSCC(=O)N(Cc1ccccc1)c1nc(-c2ccccc2)c(-c2ccccc2)s1,12,/,/,.,.,.,.
CC1(C)NC(=O)N(CCCCOc2ccccc2[N+](=O)[O-])C1=O,.,.,.,.,/,.,/
Cc1cc(Br)c(NC(=O)COn2nnc3ccc(S(C)(=O)=O)cc32)c(Br)c1,12,.,.,.,.,.,.
O=C(O)c1cccc(Nc2nc(-c3ccc([N+](=O)[O-])cc3)nc3ccccc23)c1,.,.,.,.,.,.,/
CN(Cc1ccc(F)cc1)S(=O)(=O)c1nnc(NC(=O)c2ccccc2Br)s1,13,.,.,.,.,.,.
COCC(=O)Oc1c(Sc2ccccc2[N+](=O)[O-])c(C)nn1C(C)(C)C,.,.,.,.,.,.,/
CCc1ccc(N(C(=O)c2ccco2)C(C(=O)NC2CCCC2)c2cccnc2)cc1 (centres undefined),16,.,.,.,.,.,.
CC(C)OP(=O)(OC(C)C)C1(NS(=O)(=O)c2ccc(Cl)cc2)C=C(Cl)C(=O)C(Cl)=C1,17,.,.,.,.,.,.
NC(=O)CCn1c(C(=O)c2cc(Cl)c(N)c(Cl)c2)c2ccccc2[n+]1[O-],30,.,.,.,.,.,35
COc1ccc(C(=O)/C(=C\c2ccco2)N2C=CC=CC2=C(C#N)C#N)cc1,.,.,.,.,/,.,/
CCC(C)c1ccc(N(C(=O)c2ccco2)C(C(=O)NC2CCCC2)c2cccnc2)cc1 (centres undefined),75,.,.,.,.,.,75
Cc1ccc(CNC(=O)C2CC2C(NP(=O)(c2ccccc2)c2ccccc2)c2ccccc2)o1 (centres undefined),/,.,.,/,/,/,/
COc1ccccc1/C=C/C(=O)c1cc(Br)ccc1OC(=O)c1ccco1,14.8,.,.,/,.,.,50.0
Cc1ccc(C(=O)c2c3ccc(C(F)(F)F)cc3[n+]([O-])n2CCC(N)=O)cc1,27,.,.,.,.,.,21
COC(=O)C1NC(C(NC(=O)COc2ccccc2)C(=O)NCc2ccccc2)SC1(C)C (centres undefined),/,.,.,/,/,/,/
COc1ccccc1-n1c(C)c(C(=O)O)c2cc(OC)c3ccccc3c21,14,.,.,.,.,.,.
CCOC1c2c(ccc3ccc(=O)oc23)OC(C)(C)C1O (centres undefined),/,.,.,/,/,/,/
O=C1C=C(C=Cc2ccccc2)CC(c2ccc(F)cc2)C1 (centres undefined),/,.,.,/,/,/,/
